# Columns and labels:
# Experiment in all cases: DAPPL (digital affinity profiling via proximity ligation, sequencing); 10 mM Tris-HCl pH 7.5, 50 mM NaCl, 1 mM DTT, 4% glycerol, room temperature, 30 min; GST-TFs on glutathione beads, 16-mer random dsDNA library, 0.1% formaldehyde crosslink after washing; high values mean tight binding
# FLI1 = target: T1, FLI1 (Homo sapiens, UniProt Q01543 1-452); conditions: protein: recombinant; tags: N-terminal GST; dsDNA, one strand shown
# T1 sequence: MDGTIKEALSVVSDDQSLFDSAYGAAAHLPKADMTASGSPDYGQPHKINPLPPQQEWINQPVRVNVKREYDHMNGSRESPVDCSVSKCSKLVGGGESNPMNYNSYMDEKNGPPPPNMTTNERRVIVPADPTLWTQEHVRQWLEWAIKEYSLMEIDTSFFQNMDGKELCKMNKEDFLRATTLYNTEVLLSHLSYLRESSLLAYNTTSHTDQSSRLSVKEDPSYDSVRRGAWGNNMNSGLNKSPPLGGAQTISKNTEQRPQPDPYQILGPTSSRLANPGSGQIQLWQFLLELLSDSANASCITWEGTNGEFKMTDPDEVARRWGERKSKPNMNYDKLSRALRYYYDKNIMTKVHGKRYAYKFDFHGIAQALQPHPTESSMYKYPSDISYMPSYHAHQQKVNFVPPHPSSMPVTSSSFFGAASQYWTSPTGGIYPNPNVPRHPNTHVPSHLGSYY
# Summary of the method: (§1)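 Pools were built from human transcription factors expressed in yeast as GST fusions, captured on glutathione beads and DNA-barcoded, along with a tag-only sample. Incubation with 200 nmole of a 16-mer random double-stranded DNA library lasted 30 min at room temperature in Tris/NaCl/DTT/glycerol buffer, and was followed by washing, 0.1% formaldehyde crosslinking, proximity ligation, PCR amplification and Illumina NextSeq500 sequencing. Binding signal is the quotient of each hexamer's read frequency for a factor and its frequency for the tag-only sample.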
# ELK1 = target: T2, ELK1 (Homo sapiens, UniProt P19419 1-428); conditions: protein: recombinant; tags: N-terminal GST; dsDNA, one strand shown
# T2 sequence: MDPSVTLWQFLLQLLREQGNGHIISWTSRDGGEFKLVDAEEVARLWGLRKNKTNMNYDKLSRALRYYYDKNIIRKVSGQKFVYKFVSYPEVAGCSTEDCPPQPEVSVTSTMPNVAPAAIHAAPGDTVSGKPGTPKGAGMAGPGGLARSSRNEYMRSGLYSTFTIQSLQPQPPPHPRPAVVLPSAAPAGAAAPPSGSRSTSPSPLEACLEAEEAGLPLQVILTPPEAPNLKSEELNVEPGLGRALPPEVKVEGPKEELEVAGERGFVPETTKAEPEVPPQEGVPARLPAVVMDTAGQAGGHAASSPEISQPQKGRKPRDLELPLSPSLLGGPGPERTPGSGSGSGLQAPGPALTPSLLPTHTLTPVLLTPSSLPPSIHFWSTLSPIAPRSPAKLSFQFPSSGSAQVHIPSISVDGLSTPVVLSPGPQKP
# Summary of the method: as §1
# GABPA = target: T3, GABPA (Homo sapiens, UniProt Q06546 1-454); conditions: protein: recombinant; tags: N-terminal GST; dsDNA, one strand shown
# T3 sequence: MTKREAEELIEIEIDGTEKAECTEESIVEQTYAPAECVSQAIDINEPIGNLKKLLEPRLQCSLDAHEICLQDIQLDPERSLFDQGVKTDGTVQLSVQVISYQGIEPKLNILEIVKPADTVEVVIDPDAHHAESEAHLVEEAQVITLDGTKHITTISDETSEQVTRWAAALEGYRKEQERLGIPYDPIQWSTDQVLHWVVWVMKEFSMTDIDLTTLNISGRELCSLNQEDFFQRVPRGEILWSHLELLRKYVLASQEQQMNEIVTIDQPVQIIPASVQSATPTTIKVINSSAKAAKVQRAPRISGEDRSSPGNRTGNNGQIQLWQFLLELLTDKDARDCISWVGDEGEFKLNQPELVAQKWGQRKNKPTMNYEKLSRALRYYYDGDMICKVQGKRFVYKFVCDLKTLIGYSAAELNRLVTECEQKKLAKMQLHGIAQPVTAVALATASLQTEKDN
# Summary of the method: as §1
# ERG = target: T4, ERG (Homo sapiens, UniProt P11308 1-479); conditions: protein: recombinant; tags: N-terminal GST; dsDNA, one strand shown
# T4 sequence: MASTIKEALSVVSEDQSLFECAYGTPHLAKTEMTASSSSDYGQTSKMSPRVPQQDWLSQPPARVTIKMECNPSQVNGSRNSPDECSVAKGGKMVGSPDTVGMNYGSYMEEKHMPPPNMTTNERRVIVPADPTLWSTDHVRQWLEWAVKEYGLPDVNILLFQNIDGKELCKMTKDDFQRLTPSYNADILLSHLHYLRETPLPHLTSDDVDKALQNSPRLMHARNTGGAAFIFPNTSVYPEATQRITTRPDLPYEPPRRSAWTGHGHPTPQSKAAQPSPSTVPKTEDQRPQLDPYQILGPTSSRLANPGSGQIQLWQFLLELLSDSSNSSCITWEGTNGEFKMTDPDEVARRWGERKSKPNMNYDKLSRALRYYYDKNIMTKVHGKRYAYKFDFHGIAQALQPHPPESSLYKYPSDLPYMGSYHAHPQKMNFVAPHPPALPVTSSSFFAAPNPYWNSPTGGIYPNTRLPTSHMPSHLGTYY
# Summary of the method: as §1
# ELF1 = ELF1 (Homo sapiens, UniProt P32519 1-619); conditions: protein: recombinant; tags: N-terminal GST; dsDNA, one strand shown
# Sequence of ELF1 (P32519 whole entry): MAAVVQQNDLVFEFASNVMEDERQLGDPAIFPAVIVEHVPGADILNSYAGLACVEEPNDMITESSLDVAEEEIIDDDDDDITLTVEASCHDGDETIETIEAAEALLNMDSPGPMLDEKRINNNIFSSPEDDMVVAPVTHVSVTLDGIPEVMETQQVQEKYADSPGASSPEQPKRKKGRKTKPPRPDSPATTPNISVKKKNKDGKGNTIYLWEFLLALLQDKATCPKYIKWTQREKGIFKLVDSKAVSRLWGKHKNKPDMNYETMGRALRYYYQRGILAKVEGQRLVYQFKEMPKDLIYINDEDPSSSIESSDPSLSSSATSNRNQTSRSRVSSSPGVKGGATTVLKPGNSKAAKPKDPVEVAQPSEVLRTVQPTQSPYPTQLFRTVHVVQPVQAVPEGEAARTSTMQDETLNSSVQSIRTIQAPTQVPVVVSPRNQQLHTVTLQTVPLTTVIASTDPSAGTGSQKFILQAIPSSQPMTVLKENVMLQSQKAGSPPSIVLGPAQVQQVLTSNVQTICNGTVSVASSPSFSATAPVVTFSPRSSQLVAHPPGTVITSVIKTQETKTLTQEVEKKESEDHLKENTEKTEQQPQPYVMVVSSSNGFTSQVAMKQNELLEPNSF
# Summary of the method: as §1
# EHF = target: T5, EHF (Homo sapiens, UniProt Q9NZC4 1-300); conditions: protein: recombinant; tags: N-terminal GST; dsDNA, one strand shown
# T5 sequence: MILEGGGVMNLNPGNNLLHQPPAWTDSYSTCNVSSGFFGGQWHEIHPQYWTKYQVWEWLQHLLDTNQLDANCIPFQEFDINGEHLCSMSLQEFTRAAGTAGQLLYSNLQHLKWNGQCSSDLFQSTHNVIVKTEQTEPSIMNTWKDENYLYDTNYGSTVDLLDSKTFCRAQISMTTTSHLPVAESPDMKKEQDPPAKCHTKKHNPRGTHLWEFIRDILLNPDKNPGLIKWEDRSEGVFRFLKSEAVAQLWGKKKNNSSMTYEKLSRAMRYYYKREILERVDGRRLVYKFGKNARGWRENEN
# Summary of the method: as §1
# SPI1 = SPI1 (Homo sapiens, UniProt P17947 1-270); conditions: protein: recombinant; tags: N-terminal GST; dsDNA, one strand shown
# Summary of the method: as §1
# SPIB = SPIB (Homo sapiens, UniProt Q01892 1-262); conditions: protein: recombinant; tags: N-terminal GST; dsDNA, one strand shown
# Sequence of SPIB (Q01892 whole entry): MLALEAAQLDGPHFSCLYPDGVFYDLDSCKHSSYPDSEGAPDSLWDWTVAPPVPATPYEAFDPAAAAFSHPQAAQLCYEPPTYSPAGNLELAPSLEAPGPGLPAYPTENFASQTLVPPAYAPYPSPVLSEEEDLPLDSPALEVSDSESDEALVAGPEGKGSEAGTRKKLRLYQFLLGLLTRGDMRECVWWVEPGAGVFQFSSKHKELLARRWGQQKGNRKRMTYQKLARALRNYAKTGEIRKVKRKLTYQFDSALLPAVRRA
# Summary of the method: as §1
# ELK3 = target: T6, ELK3 (Homo sapiens, UniProt P41970 1-407); conditions: protein: recombinant; tags: N-terminal GST; dsDNA, one strand shown
# T6 sequence: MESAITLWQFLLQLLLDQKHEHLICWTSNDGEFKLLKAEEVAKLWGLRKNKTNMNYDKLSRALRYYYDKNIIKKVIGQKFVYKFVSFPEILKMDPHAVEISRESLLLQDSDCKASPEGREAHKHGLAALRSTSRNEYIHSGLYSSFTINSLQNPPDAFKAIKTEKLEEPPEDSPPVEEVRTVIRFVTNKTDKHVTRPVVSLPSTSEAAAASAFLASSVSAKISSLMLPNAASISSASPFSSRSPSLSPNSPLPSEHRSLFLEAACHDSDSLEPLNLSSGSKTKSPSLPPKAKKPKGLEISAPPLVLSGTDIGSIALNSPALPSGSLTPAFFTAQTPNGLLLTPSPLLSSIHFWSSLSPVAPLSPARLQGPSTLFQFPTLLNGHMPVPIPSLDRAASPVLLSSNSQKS
# Summary of the method: as §1
# FEV = target: T7, FEV (Homo sapiens, UniProt Q99581 1-238); conditions: protein: recombinant; tags: N-terminal GST; dsDNA, one strand shown
# T7 sequence: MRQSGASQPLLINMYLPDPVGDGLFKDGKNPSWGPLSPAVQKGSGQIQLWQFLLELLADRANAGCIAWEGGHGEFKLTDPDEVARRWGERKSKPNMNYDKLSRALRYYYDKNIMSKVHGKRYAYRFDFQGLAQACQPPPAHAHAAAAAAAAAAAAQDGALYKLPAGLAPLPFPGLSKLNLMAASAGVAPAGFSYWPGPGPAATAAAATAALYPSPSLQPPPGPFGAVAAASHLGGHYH
# Summary of the method: as §1
# ETV5 = ETV5 (Homo sapiens, UniProt P41161 1-510); conditions: protein: recombinant; tags: N-terminal GST; dsDNA, one strand shown
# Sequence of ETV5 (P41161 whole entry): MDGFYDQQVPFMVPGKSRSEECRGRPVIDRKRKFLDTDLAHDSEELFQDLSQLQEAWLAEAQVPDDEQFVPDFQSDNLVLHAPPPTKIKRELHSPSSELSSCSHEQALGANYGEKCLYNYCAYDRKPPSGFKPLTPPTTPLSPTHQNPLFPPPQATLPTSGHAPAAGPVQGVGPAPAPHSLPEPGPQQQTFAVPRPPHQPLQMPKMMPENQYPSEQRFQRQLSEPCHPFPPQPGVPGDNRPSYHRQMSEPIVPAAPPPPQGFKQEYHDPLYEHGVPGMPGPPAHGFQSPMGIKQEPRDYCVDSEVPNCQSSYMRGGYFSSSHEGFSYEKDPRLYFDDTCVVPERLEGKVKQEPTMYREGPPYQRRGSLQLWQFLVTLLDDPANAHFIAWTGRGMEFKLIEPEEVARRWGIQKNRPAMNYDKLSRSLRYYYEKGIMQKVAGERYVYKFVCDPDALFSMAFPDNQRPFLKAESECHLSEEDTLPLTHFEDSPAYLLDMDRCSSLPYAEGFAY
# Summary of the method: as §1
# HSF1 = HSF1 (Homo sapiens, UniProt Q00613 1-529); conditions: protein: recombinant; tags: N-terminal GST; chain copies: 3; dsDNA, one strand shown
# Sequence of HSF1 (Q00613 whole entry): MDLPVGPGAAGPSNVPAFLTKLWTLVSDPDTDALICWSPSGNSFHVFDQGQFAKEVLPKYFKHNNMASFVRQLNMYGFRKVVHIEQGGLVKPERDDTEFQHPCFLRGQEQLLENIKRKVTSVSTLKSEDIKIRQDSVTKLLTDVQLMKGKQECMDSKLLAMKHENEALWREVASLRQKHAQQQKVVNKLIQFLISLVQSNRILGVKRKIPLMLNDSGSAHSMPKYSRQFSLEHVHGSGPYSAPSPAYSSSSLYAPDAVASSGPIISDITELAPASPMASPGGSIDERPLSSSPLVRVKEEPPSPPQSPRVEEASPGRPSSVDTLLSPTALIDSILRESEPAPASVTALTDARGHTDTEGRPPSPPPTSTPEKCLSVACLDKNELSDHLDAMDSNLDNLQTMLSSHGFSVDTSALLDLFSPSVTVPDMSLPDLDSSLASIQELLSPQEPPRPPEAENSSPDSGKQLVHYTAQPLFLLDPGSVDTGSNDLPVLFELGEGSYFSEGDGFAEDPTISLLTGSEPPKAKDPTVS
# Summary of the method: as §1
# SPIC = target: T8, SPIC (Homo sapiens, UniProt Q8N5J4 1-248); conditions: protein: recombinant; tags: N-terminal GST; dsDNA, one strand shown
# T8 sequence: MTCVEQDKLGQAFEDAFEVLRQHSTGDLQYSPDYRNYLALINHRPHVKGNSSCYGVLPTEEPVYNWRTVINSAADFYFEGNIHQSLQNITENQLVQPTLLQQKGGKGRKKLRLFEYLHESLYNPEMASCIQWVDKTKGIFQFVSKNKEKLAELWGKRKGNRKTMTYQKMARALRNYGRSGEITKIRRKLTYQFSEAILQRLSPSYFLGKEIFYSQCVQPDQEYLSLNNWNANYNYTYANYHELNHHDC
# Summary of the method: as §1
# ELF4 = ELF4 (Homo sapiens, UniProt Q99607 1-663); conditions: protein: recombinant; tags: N-terminal GST; dsDNA, one strand shown
# Sequence of ELF4 (Q99607 whole entry): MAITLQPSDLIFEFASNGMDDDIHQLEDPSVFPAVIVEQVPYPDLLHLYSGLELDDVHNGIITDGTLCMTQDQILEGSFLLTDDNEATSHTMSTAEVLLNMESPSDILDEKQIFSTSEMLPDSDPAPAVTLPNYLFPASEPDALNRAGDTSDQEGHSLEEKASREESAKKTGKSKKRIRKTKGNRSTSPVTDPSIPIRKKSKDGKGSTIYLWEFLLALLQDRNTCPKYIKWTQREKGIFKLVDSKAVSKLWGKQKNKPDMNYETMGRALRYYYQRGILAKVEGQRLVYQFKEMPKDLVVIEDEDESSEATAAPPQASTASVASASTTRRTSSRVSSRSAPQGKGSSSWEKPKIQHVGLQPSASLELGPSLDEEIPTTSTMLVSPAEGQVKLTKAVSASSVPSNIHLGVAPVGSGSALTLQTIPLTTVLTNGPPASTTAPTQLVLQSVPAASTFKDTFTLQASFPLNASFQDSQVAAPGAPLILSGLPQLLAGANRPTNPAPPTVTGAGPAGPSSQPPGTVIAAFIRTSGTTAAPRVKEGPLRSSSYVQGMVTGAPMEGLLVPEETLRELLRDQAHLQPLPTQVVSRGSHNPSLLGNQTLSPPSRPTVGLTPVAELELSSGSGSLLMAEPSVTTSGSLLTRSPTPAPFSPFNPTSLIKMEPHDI
# Summary of the method: as §1
# ELK4 = target: T9, ELK4 (Homo sapiens, UniProt P28324-2 1-405); conditions: protein: recombinant; tags: N-terminal GST; dsDNA, one strand shown
# T9 sequence: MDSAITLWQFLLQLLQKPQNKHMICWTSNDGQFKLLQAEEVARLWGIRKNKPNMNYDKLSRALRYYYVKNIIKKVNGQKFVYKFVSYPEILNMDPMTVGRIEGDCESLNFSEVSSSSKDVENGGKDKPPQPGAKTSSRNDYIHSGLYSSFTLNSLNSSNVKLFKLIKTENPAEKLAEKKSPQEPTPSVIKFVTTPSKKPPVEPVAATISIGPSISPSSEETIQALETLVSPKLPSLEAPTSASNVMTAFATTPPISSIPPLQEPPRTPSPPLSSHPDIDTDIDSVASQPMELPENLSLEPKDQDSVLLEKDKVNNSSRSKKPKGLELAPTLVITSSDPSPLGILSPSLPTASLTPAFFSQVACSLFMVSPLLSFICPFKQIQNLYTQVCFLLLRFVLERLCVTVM
# Summary of the method: as §1
# ETV2 = target: T10, ETV2 (Homo sapiens, UniProt O00321 1-342); conditions: protein: recombinant; tags: N-terminal GST; dsDNA, one strand shown
# T10 sequence: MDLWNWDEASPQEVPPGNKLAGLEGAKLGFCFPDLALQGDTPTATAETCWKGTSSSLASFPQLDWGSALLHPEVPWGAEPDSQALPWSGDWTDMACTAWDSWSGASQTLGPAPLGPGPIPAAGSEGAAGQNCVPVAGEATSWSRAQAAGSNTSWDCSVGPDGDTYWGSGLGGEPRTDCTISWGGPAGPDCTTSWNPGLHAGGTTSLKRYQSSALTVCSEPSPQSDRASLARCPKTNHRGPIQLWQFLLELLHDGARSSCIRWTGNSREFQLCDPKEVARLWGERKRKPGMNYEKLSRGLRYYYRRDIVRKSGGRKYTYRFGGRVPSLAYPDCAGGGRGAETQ
# Summary of the method: as §1
# ELF3 = target: T11, ELF3 (Homo sapiens, UniProt P78545 1-371); conditions: protein: recombinant; tags: N-terminal GST; dsDNA, one strand shown
# T11 sequence: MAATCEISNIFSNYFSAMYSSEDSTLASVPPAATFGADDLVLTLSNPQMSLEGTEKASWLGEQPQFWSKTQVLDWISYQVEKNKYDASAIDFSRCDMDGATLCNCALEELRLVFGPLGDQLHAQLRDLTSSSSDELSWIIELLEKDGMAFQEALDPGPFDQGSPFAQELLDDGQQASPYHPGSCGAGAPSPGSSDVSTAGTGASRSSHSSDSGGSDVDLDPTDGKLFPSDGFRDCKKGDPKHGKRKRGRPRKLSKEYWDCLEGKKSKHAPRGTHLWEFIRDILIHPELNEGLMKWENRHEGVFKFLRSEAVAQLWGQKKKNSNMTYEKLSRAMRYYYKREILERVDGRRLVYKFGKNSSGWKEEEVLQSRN
# Summary of the method: as §1
# CRX = CRX (Homo sapiens, UniProt O43186 1-299); conditions: protein: recombinant; tags: N-terminal GST; dsDNA, one strand shown
# Sequence of CRX (O43186 whole entry): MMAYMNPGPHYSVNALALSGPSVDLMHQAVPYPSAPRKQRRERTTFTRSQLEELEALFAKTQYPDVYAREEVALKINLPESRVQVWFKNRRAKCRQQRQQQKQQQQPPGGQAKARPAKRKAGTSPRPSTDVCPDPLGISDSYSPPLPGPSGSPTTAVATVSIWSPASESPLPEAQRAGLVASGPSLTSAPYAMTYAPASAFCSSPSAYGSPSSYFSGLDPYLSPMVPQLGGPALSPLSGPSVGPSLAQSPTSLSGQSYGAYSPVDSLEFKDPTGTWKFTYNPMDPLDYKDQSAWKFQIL
# Summary of the method: as §1
# ETV1 = ETV1 (Homo sapiens, UniProt P50549 1-477); conditions: protein: recombinant; tags: N-terminal GST; dsDNA, one strand shown
# Sequence of ETV1 (P50549 whole entry): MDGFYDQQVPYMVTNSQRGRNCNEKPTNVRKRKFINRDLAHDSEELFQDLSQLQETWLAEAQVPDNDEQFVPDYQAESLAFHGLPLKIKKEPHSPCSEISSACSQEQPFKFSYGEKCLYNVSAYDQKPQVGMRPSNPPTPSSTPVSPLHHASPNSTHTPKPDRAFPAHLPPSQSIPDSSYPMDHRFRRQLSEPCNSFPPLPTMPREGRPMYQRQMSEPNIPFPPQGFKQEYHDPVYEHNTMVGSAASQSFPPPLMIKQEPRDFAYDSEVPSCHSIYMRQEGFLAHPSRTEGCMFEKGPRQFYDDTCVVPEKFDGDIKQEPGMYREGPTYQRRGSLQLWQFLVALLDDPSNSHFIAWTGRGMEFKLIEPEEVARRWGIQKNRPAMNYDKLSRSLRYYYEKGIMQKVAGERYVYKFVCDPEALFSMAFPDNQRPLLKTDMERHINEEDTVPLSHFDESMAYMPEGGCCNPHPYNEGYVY
# Summary of the method: as §1
sequence,measurement,setting,value
TTCATC,binding signal,FLI1,"1.36 fold enrichment (6-mer frequency, TF over GST control)"
same,binding signal,ELK1,"1.28 fold enrichment (6-mer frequency, TF over GST control)"
same,binding signal,GABPA,"1.29 fold enrichment (6-mer frequency, TF over GST control)"
same,binding signal,ERG,"1.22 fold enrichment (6-mer frequency, TF over GST control)"
same,binding signal,ELF1,"1.27 fold enrichment (6-mer frequency, TF over GST control)"
same,binding signal,EHF,"1.14 fold enrichment (6-mer frequency, TF over GST control)"
same,binding signal,SPI1,"1.27 fold enrichment (6-mer frequency, TF over GST control)"
same,binding signal,SPIB,"1.28 fold enrichment (6-mer frequency, TF over GST control)"
same,binding signal,ELK3,"1.32 fold enrichment (6-mer frequency, TF over GST control)"
same,binding signal,FEV,"1.21 fold enrichment (6-mer frequency, TF over GST control)"
same,binding signal,ETV5,"1.28 fold enrichment (6-mer frequency, TF over GST control)"
same,binding signal,HSF1,"1.29 fold enrichment (6-mer frequency, TF over GST control)"
same,binding signal,SPIC,"1.28 fold enrichment (6-mer frequency, TF over GST control)"
same,binding signal,ELF4,"1.27 fold enrichment (6-mer frequency, TF over GST control)"
same,binding signal,ELK4,"1.27 fold enrichment (6-mer frequency, TF over GST control)"
same,binding signal,ETV2,"1.25 fold enrichment (6-mer frequency, TF over GST control)"
same,binding signal,ELF3,"1.3 fold enrichment (6-mer frequency, TF over GST control)"
same,binding signal,CRX,"1.28 fold enrichment (6-mer frequency, TF over GST control)"
same,binding signal,ETV1,"1.25 fold enrichment (6-mer frequency, TF over GST control)"
